# Compound activity deposited in PubChem by Sanford-Burnham Center for Chemical Genomics.
# A selection: hits, their analogues and other compounds. The true share with any hit is near 31%.
# CYP2C19 inh – blocks human cytochrome P450 2C19; P33261; CYP2C19 Supersomes, luciferin-H EGE luminescence, 30 min; actives 21% (n = 96,000); inhibition, % at 5 µM;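 active = CYP2C19 inhibition above a set limit at 5 µM in the primary screen, cut at about 50% in these data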;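 note: plate controls were negative control wells for no effect and 2.5 mM tranylcypromine positive control for full effect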
# Target sequence (P33261 whole entry, looked up): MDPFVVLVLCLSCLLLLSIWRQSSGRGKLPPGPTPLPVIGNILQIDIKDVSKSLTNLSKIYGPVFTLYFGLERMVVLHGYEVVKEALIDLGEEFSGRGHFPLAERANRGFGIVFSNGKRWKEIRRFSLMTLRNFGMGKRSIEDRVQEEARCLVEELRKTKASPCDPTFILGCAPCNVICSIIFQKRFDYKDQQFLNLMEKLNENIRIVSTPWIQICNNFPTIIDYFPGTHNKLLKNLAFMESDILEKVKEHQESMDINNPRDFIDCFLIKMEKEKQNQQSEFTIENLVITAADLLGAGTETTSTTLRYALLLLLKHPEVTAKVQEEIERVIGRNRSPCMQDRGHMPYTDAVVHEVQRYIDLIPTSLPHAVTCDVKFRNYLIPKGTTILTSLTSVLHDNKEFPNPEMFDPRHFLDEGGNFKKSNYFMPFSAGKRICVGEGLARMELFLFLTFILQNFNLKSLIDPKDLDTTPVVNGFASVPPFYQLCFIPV
# CYP2C9 activ – CYP2C9 (human) activation; P11712; recombinant CYP2C9, luciferin-H conversion, luminescence; active compounds read high; factor 1 = untreated enzyme, 0 = blocked; activation factor at 5 µM; actives 1.4% (n = 96,000);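 active = activation factor of 2 or more for CYP2C9 at a 5 µM dose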;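 note: 0 = sulfaphenazole-blocked wells and 1 = vehicle-only wells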
# CYP2C19 activ – activators of human cytochrome P450 2C19. P33261. recombinant CYP2C19, luciferin-H EGE luminescence; active compounds read high; 0 = fully inhibited enzyme, 1 = untreated enzyme. activation factor at 5 µM. 96,000 tested, under 10 active;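 active = activation factor of at least 2 at 5 µM in the primary screen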;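 note: 0 = wells with 2.5 mM tranylcypromine and 1 = vehicle-only wells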
# CYP2C9 inhib – inhibitors of human CYP2C9. P11712. CYP2C9 Supersomes, luciferin-H conversion, luminescence. inhibition, % at 5 µM. actives 20% (n = 96,000). AID 777;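 active = blocking of liver enzyme CYP2C9 beyond about 50% at 5 µM, limit read from the data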
# An asterisk follows results filed as active.
SMILES,CYP2C19 inh,CYP2C9 activ,CYP2C19 activ,CYP2C9 inhib
COc1ccc(C(=O)Nn2c(SCC(=O)N3CCC(C)CC3)nc3ccccc3c2=O)cc1,39,0.1,0.6,86*
N#Cc1cn(CC(=O)NCc2cccnc2)c2ccccc12,80*,0.4,0.2,63*
Cc1ccc(N(CC(=O)NCc2cccnc2)S(C)(=O)=O)cc1C,84*,0.7,0.2,26
COc1cc(NC(=O)COc2cccc(OC)c2)cc(OC)c1,88*,1,0.1,-4
COC(=O)c1cc(CSc2nnc(NC3CCCCC3)s2)oc1C,45,0.5,0.5,48
COc1ccc(S(=O)(=O)Nc2cc(C)ccc2OC)cc1C,100*,0.2,0,80*
CC(=O)Nc1ccc(OCC(O)CN2CCN(c3ccc(C)c(Cl)c3)CC2)cc1 (stereo unspecified),68*,0.3,0.3,73*
O=C(c1cccc2ccccc12)N1CCC(N2CCN(c3ccccc3)CC2)CC1,16,1,0.8,0
CSCCC(NC(C)=O)C(=O)Oc1ccc2c3c(c(=O)oc2c1)CCCC3 (stereo unspecified),15,2.8*,0.8,-181
O=C(Nc1ccccc1)c1nnn(Cc2ccccc2)c1NC(=O)C(F)(F)F,57*,0.1,0.4,86*
O=C(c1cc2ccccc2o1)N1CCN=C1SCc1cccc(F)c1,-8,1,1.1,-3
Nc1nnnn1/N=C/c1cccc(Oc2ccccc2)c1,56*,0.9,0.4,8
Cc1nnc(SCC(=O)NCc2ccco2)n1Cc1ccccc1,-5,1.1,1.1,-5
CC(C)Cn1c(-c2ccccc2F)n[nH]c1=S,81*,0.5,0.2,46
Cc1cccc(-c2nc(CS(=O)CC(=O)NCCCSC3CCCCC3)c(C)o2)c1 (stereo unspecified),32,0.6,0.7,44
CCOC(=O)CCc1c(C)c2ccc(O)cc2oc1=O,26,1,0.7,-4
COc1ccc(-n2c(SC3CCOC3=O)nc3ccccc32)cc1 (stereo unspecified),51*,0.6,0.5,41
COc1cc(C(=O)NC2=NCCS2)ccc1OCc1c(C)noc1C,46,0.4,0.5,60*
CCC1CCCCN1C(=O)COC(=O)c1ccc(S(=O)(=O)N2CCOCC2)cc1 (stereo unspecified),-1,1,1,1
CC(C)[C@H](NC(=O)Nc1ccc2c(c1)OCCO2)C(=O)O,-16,1.3,1.2,-27
CN(Cc1ccccc1)Cc1nc2c(c(=O)n(C)c(=O)n2C)n1Cc1ccccc1Cl,26,0.2,0.7,81*
CCn1c(=O)c(C(=O)CN2CCOCC2)c(N)n(Cc2ccccc2)c1=O,-19,1.2,1.2,-18
Cc1ccc2[nH]cc(CCNC(=O)c3cccnc3)c2c1,88*,0.4,0.1,64*
CCn1cc(C(=O)NCCCN2CC(C)CC(C)C2)c2cc(OC)c(OC)cc2c1=O (stereo unspecified),7,0.9,0.9,14
CCOC(=O)CCn1cc(F)c(=O)n(Cc2ccccc2)c1=O,52*,0.9,0.5,11
SMILES,CYP2C19 inh,CYP2C9 activ,CYP2C19 activ,CYP2C9 inhib
O=C(Nc1c(C(=O)O)oc2ccc(Br)cc12)c1ccccc1,-1,0.7,1,34
CCCN(CC1CC1)C(=O)Nc1ccccc1C,23,1.1,0.8,-10
COc1ccc(-n2c(Cc3cccn3C)nnc2SCC(=O)Nc2ccccc2F)cc1,35,0.7,0.7,33
O=c1ccc2cc(S(=O)(=O)Nc3ccc(F)cc3)ccc2o1,98*,0.5,0,46
O=C(O)c1ccccc1CSc1nc2ccccc2o1,8,0.8,0.9,22
COc1ccc(-c2ccc(-c3nnc(-c4ccncc4)o3)cc2)cc1,53*,0.7,0.5,35
c1ccc(-n2ncc3c(N4CCCCC4)ncnc32)cc1,83*,0.2,0.2,82*
O=C(CCCNC(=O)/C(=C\c1ccc(F)cc1)NC(=O)c1ccccc1)OCc1ccccc1,63*,0.5,0.4,46
O=C(c1ccco1)c1cn(CC(=O)N2CCCCC2)c2ccccc12,27,0.7,0.7,34
COc1cccc(/C(C)=N/NC(=O)c2ccc(N(C)C)cc2)c1,31,1.1,0.7,-12
CCCCc1nnc(NC(=O)C(C)Sc2nc(C)cc(=O)[nH]2)s1 (stereo unspecified),13,0.8,0.9,23
CCN(CC)c1ccc(C(=O)OCC(=O)N2CCN(c3ccccc3)CC2)cc1,7,0.9,0.9,6
NC(=O)C1CCN(C(=O)OCc2ccccc2)CC1,38,1,0.6,1
CCCOC(=O)Nc1nnc(CCC)s1,5,0.9,1,10
Cc1ccc(-c2nn(Cc3ccccc3)cc2/C=C/C(=O)O)cc1C,76*,0.5,0.2,45
CCOc1ccc(CCNC(=O)CCN2C(=O)COc3ccccc32)cc1OCC,15,0.7,0.9,32
Cc1cc(Nc2nnnn2-c2ccccc2)n(-c2ccc(Cl)cc2)n1,65*,0.7,0.3,32
CNCC(O)COc1ccccc1 (stereo unspecified),5,0.9,1,6
COc1ccc(-n2nc(C(=O)NCC(=O)NCC3CCCO3)c3ccccc3c2=O)cc1 (stereo unspecified),26,0.4,0.7,63*
Cc1ccc(CC(NC(=O)c2ccccc2)C(=O)NC(C)C(=O)O)cc1 (stereo unspecified),7,1,0.9,-3
O=C(Oc1ccc(-c2cn3c(n2)SCC3)cc1)c1ccccc1,-10,1.1,1.1,-10
COc1cccc(C(c2nnnn2Cc2ccccc2)N2CCN(C(=O)c3ccco3)CC2)c1OC (stereo unspecified),37,0.6,0.6,43
N#CCCCCN1c2cccc3cccc(c23)S1(=O)=O,85*,4.9*,0.1,-388
Cc1cc2n(n1)C(c1c[nH]c3ccccc13)Nc1ccccc1-2 (stereo unspecified),22,0.2,0.8,81*
Clc1ccc(CSc2nnc(-c3sccc3-n3cccc3)o2)cc1,34,0.5,0.7,46
SMILES,CYP2C19 inh,CYP2C9 activ,CYP2C19 activ,CYP2C9 inhib
CCOCCCn1c(C)nc2c(c1=O)c1nc3ccccc3nc1n2CCC1=CCCCC1,73*,0.2,0.3,80*
Cc1cc(C)cc(C(=O)/C=C2\NC(=O)CS2)c1,-10,1.1,1.1,-9
Cn1c(Cc2csc(N)n2)nnc1SCC(=O)NCc1ccccc1,8,1,0.9,2
CCCSc1nnc(NC(=O)c2sc3nc(-c4cccs4)ccc3c2N)s1,36,0.5,0.6,53*
CC1=C(C(=O)NCc2ccccc2)C(c2ccc(C)o2)n2ncnc2N1 (stereo unspecified),7,0.7,0.9,28
COc1ccc(NC(=S)NCCc2ccc(Cl)cc2)c(OC)c1,86*,0.8,0.1,22
Cc1cccc(Nc2ncccc2C(=O)NCc2cccs2)c1C,34,0.4,0.7,57*
